# Hit rate of the full screen: of about 220,000 compounds, about 2,400 (1.1%) were called active. Many of the other results were omitted from the sample, so actives are more common in it than they were. Values without a mark were called inactive.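 The calls were made as follows: active = inhibition above the campaign mean plus 3 SD over all tested compounds (cut at about 24% in these data); inactive = the rest.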
# Test: reduced viability of JAK2V617F-dependent Ba/F3 cells, primary screen, JAK2V617F inhibitor project, cell-based, Ba/F3 EpoR-JAK2V617F, luminescence (AID 1446);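 also: cytokine-independent growth of Ba/F3 cells driven by EpoR plus mutant JAK2; 0% = DMSO-treated cells and 100% = JAK inhibitor I control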
# Details: ATP luminescence, at 5.6 µM, hits give high values
row,SMILES,inhibition
1,O=c1[nH]c(=O)n(CCc2ccc(F)cc2)c(O)c1/C=N/N1CCCCC1,-0.8%
2,CCOP(=O)(OCC)C(NC(=O)c1ccc(OC)cc1)C(Cl)(Cl)Cl (stereo not given),1.2%
3,O=c1[nH]c(=O)n(CCc2ccccc2)c(O)c1/C=N/N1CCOCC1,-2.98%
4,O=C(O)COc1ccccc1/C=C1\C(=O)NC(=O)N(CCC2=CCCCC2)C1=O,-1.88%
5,CNC(=O)O/N=C(\N)Cc1csc2ccc(Cl)cc12,1.27%
6,COc1cc(OC)cc(C2(C#N)CCN(C)CC2)c1,-0.42%
7,Cn1c(O)c(C(=Nc2ccc(F)cc2)c2ccccc2)c(=O)n(C)c1=O,-3.28%
8,CSc1nc2ccc(C)cc2c(=O)n1-c1cccnc1,3.49%
9,CCCCCCCCCCCCn1ccc(=N)cc1,98.4% (active)
10,CC1=CC(=Cc2sc3ccccc3[n+]2C)C=C(C)O1,101% (active)
11,CN1CCN(/N=C/c2c[nH]c3ccccc23)CC1,-2.46%
12,CCCCC(=O)N/N=C/c1c(O)n(CCC2=CCCCC2)c(=O)[nH]c1=O,-0.19%
13,Cc1ccc(CN2CCCC(C(=O)c3ccc4c(c3)OCO4)C2)cc1C (stereo not given),-3.5%
14,O=c1[nH]c(CN2CC=C(c3ccccc3)CC2)nc2scc(-c3cccs3)c12,-4.83%
15,CN(C)CC1Oc2ccccc2OC1(O)c1ccccc1 (stereo not given),91.1% (active)
16,O=C1NC(=O)N(CCc2ccc(F)cc2)C(=O)/C1=C/C=C/c1ccccc1,1.28%
17,CC1(C)Cc2c(C#N)c(N3CCNCC3)nc(-c3ccco3)c2CS1,1.65%
18,O=c1[nH]c(=O)n(-c2ccc(F)cc2)c(O)c1C=NCCN1CCCCC1,0.16%
19,CCOP(=O)(OCC)C(NC(=O)NC)C(N)=O (stereo not given),3.57%
20,CCOc1ccc(-c2cc(C)[n+](CCN(CC)CC)c(-c3ccc(OCC)cc3)c2)cc1,98.2% (active)
21,CC1=C2C(=O)C3C(CC=C4CC(OC5OC(O)C(O)C(O)C5CO)CCC43C)C2CCC12OC1CC(C)CNC1C2C (stereo not given),0.84%
22,Cc1cccc(NC(=O)OC2CN3CCC2CC3)c1 (stereo not given),2.6%
23,COc1ccc(-n2c(-c3ccccc3)nc3ccccc3c2=O)cc1,0.29%
24,CCOc1cccc(=NC2CCCCC2)c2c(C)[nH]c(C)c12,34% (active)
25,CC1=C(C(=O)Nc2ccccc2)S(=O)(=O)CCO1,-1.56%

# Reference: PubChem BioAssay AID1446 (The Scripps Research Institute Molecular Screening Center, 2008)
